Measurements as given in PubChem BioAssay (NCI).
Compounds without any hit were thinned out: in the full panel of roughly 83,000, 20% have a hit.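 How to read the values: 0–100, growth inhibition (40 = 60% inhibited); 0, no net growth; -100 to 0, cell death (-40 = 40% of starting cells died; -100 = all dead).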 A number with no mark means an inactive call. Active and inactive are the calls of the source. The calls were made as follows: active = growth percent below 10; inactive = the rest.

How the values were obtained:
Experiment in all cases: NCI-60 one-dose screen, 48 h (100 = growth as untreated, 0 = no growth, -100 = all killed)
Conditions in all cases: 10 µM unless noted
[1] = test system: NCI-H23 lung
[2] = test system: NCI-H226 lung
[3] = test system: NCI-H322M lung
[4] = test system: HOP-62 NSCLC
[5] = test system: NCI-H460 lung
[6] = test system: NCI-H522 lung
[7] = test system: A549/ATCC NSCLC
[8] = test system: 786-0 renal
[9] = test system: COLO 205 colon
[10] = test system: DU-145 prostate
[11] = test system: K-562 leukemia
[12] = test system: MALME-3M melanoma
[13] = test system: MDA-MB-231 breast
[14] = test system: RXF 393 renal
[15] = test system: SF-268 CNS
[16] = test system: SF-295 CNS
[17] = test system: SF-539 CNS
[18] = test system: UACC-257 melanoma
[19] = test system: M14 melanoma

| Compound | growth [1] | growth [2] | growth [3] | growth [4] | growth [5] | growth [6] | growth [7] | growth [8] | growth [9] | growth [10] | growth [11] | growth [12] | growth [13] | growth [14] | growth [15] | growth [16] | growth [17] | growth [18] | growth [19] |
| --- | --- | --- | --- | --- | --- | --- | --- | --- | --- | --- | --- | --- | --- | --- | --- | --- | --- | --- | --- |
| CC(C)[C@@]12C[C@@H](OC(=O)[C@H]3CO3)[C@@](C)(O1)[C@@H]1CC[C@@H](C)[C@H]1[C@@H]2OC(=O)/C=C/c1ccccc1 | 88.4% | 54.1% | 85.4% | 72% | 89.8% | 72.2% | 61.5% | 91.3% | 109% | 102% | 90.1% | 87% | 78.7% | 59.6% | 54.8% | 85.2% | 91.1% | 68.3% | 102% |
| O/N=C1\c2ccccc2-c2ccc(Br)cc21 | 96.1% | 103% | 101% | 113% | 106% | 95.8% | 97.4% | 98.6% | 136% | 110% | 98.7% | 103% | 107% | 116% | 102% | 99.2% | 97.8% | 106% | 129% |
| COc1ccc(Nc2nc(N)nc3c(=O)[nH]ccc23)cc1 | 85.8% | 105% | 103% | 111% | 107% | 99.5% | 104% | 106% | 118% | 114% | 69% | 150% | 110% | 133% | 106% | 106% | 104% | 131% | 108% |
| CC1(C)CC(=O)c2cc3c(N)c(C(=O)Nc4ccc(Cl)cc4)sc3nc2C1 | 105% | 108% | 114% | 108% | 109% | 95.8% | 97.6% | 98.7% | 117% | 103% | 107% | 119% | 115% | 116% | 125% | 100% | 114% | 91.4% | 107% |
| NS(=O)(=O)c1ccc(CCn2c(SCC(=O)N/N=C/c3cccnc3)nc3ccccc3c2=O)cc1 | 93.3% | 83% | 101% | 83.3% | 90.5% | 68.5% | 97.3% | 92.4% | 97.3% | 98.9% | 61% | 81.7% | 98.5% | 93.4% | 89.7% | 85.7% | 104% | 107% | 94.7% |
| NC(=O)c1ccc[n+](Cc2ccccc2)c1 | 96.1% | 102% | 104% | 127% | 108% | 99.3% | 94.3% | 109% | 112% | 101% | 113% | 75.4% | 105% | 97.6% | 107% | 109% | 96.7% | 95.3% | 96.3% |
| CC(C)c1nc2ccccc2n1CC(=O)N/N=C/c1cccc(O)c1 | 101% | 105% | 93.2% | 97.4% | 102% | 86.6% | 97.5% | 95.6% | 108% | 104% | 87% | 108% | 93.4% | 104% | 99.2% | 103% | 97.6% | 87.7% | 94.8% |
| COc1ccc(-c2cc(C(=O)Nc3ccc(Br)cc3)nc3[nH]c(=O)sc23)cc1 | 23.6% | 63.4% | 46.8% | 72.7% | 28.8% | -9.13% (active) | 20.3% | 57.2% | 42.3% | 54.9% | 27% | 25% | 84.8% | 65.1% | 51.6% | 53.2% | 43.6% | 16.4% | 44.4% |
| CN(C)c1nc(-c2ccco2)n2nc(-c3ccc(Cl)cc3)cc2n1 | 77.5% | 52% | 69.8% | 38% | 27.7% | 71.5% | 49.6% | 43.4% | 67.6% | 77% | 67.4% | 98.6% | 54.3% | 51% | 66.6% | 56% | 63.4% | 98.7% | 87% |
| O=C(Nc1ccc(-n2ccc3c(NC(=O)c4ccccc4)nccc32)cc1)c1ccc(N2CCOCC2)c(C(F)(F)F)c1 | 37.4% | 43.1% | 48.6% | 21.1% | 3.48% (active) | 29.9% | 6.91% (active) | -26.3% (active) | 16.6% | 38.9% | 17.4% | 55.5% | 52.5% | -66.5% (active) | 37% | -7.34% (active) | 22.6% | 55% | 29.1% |
| CCN1C(=O)C(C)C=C(C)C=C1C (centres undefined) | 102% | 102% | 108% | 105% | 113% | 84.5% | 105% | 115% | 104% | 90.7% | 95.3% | 104% | 112% | 106% | 103% | 59.8% | 112% | 107% | 120% |
| c1csc(-c2cnc3nonc3n2)c1 | 72.8% | 88.1% | 90.4% | 87.9% | 102% | 70.7% | 94.2% | 101% | 91.3% | 108% | 67.4% | 100% | 82% | 117% | 88.7% | 101% | 96.8% | 75.3% | 89.4% |
| COc1cc(/C=N/NC(=O)Cn2c(-c3ccc(C)o3)nc3ccccc32)ccc1OCc1ccccc1 | 91.1% | 84.4% | 85.7% | 89.8% | 91.5% | 73.6% | 72.9% | 99% | 102% | 105% | 65.5% | 115% | 78.7% | 85.6% | 76.1% | 91.7% | 103% | 89.5% | 85.2% |
| CS(=O)(=O)c1ccc(C(=O)N/N=C/c2cccc3ccccc23)cc1 | 89.6% | 83.7% | 93.9% | 74.9% | 66.8% | 4.48% (active) | 41.3% | 90.9% | 85.7% | 88.8% | 27.8% | 69.7% | 97.1% | 99.3% | 85.7% | 76% | 89.3% | 41.1% | 66.8% |
| CCSCC1CC(O)(c2ccccc2)C(c2ccccc2)C(c2ccc(F)cc2)O1 (centres undefined) | -6.5% (active) | -4.42% (active) | 3.59% (active) | -13.3% (active) | -16.3% (active) | 10.6% | 3.27% (active) | -49.5% (active) | -70.2% (active) | 3.1% (active) | 7.77% (active) | -37.6% (active) | -8.82% (active) | -12.4% (active) | 1.85% (active) | -22.4% (active) | 4.38% (active) | 4.92% (active) | -45.8% (active) |
| CC(C)(CCc1ccccn1)C(=O)CCCc1ccccn1 | 106% | 104% | 116% | 105% | 106% | 108% | 99% | 99.9% | 96.4% | 109% | 95% | 70.4% | 96.2% | 117% | 105% | 120% | 114% | 109% | 98.7% |
